# Bioassay records from PubChem.
# A selection: hits, their analogues and other compounds. The true share with any hit is near 2.4%.
# D2 antagonist: antagonists of human D2 dopamine receptor; AID 485344; HEK293 TREx D2 cells, calcium flux, dopamine EC80; hit rate 2% among 340,000; P14416; inhibition, % at 10 µM; in the data active = inhibition above about 30%; inactive = below that, where a call was filed; also: 0% is about no effect
# Target sequence (P14416 whole entry, looked up): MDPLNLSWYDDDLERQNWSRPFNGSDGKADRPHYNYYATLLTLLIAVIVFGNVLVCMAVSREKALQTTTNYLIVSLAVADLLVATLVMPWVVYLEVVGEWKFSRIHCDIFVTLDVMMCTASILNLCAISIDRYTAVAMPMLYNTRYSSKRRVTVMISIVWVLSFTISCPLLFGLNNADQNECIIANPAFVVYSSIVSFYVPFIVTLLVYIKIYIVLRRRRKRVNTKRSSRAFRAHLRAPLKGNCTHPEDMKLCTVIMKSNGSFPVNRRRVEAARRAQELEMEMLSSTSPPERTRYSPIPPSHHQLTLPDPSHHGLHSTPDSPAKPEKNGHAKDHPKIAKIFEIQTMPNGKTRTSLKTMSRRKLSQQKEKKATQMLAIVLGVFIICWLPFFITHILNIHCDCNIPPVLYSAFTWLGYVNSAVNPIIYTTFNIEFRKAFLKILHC
#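 Calcium mobilization kinetics were recorded at 1 s intervals in tetracycline-induced HEK293 T-REx D2 cells, first for 180 s after compound addition and then 180 s after EC80 dopamine.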
# D2 PAM-1: D2 dopamine receptor (human) potentiation; hit rate 0.34% among 340,000; HEK293 T-REx D2, calcium flux, EC20 dopamine potentiation; potentiation, % at 10 µM;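 active = potentiation over 3 SD above the plate norm, cut at about 30% in these data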; also: 0% is about no effect
#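 Tetracycline-induced Hek293 Trex D2 cells, force-coupled to calcium, loaded with no-wash calcium dye. Compound added with 180 s kinetic read for agonism, then EC20 dopamine and a further 180 s read for potentiation.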
# D2 PAM-2: human D2 receptor positive allosteric modulation | hit rate 0.23% among 360,000 | potentiation, % (concentration not given with the values) | DiscoveRx D2 beta-arrestin cells, luminescence, 90 min; 100% = 57 uM dopamine signal; in the data active = potentiation above about 50%
#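 PathHunter D2 cells, attached overnight at 37 deg C, received compound in DMSO plus dopamine at EC20 (50 nM final) for 90 min at 37 deg C. Beta-arrestin recruitment was read as luminescence after 1 h with detection reagent at ambient temperature.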
# D2 ag-1: activates the human D2 dopamine receptor. P14416. activation, % (test concentration not listed). DiscoveRx PathHunter D2 beta-arrestin, luminescence, 90 min; 100% = 57 uM dopamine signal. hit rate 0.084% among 360,000; in the data active = activation above about 40%
#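 DiscoveRx PathHunter D2 beta-arrestin cells (2,100/well) attached overnight, then compound-stimulated 90 min at 37 C in HBSS/10 mM HEPES/0.1% Tween-20 buffer; beta-galactosidase complementation read by luminescence after 1 h at ambient temperature. Dopamine 57 uM final (EC100) as control.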
# D2 ag-2: D2 dopamine receptor (human) agonism; P14416; HEK293 T-REx D2 cells, calcium flux agonist mode; activation, % at 2 µM; hit rate 0.53% among 340,000; AID 485358;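 active = activation over 3 SD above normal in the single-dose calcium agonist read, cut at about 30% in these data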; also: 0% is about no effect
#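 In this primary screen, compounds producing a positive calcium signal within 180 s of addition to tetracycline-induced, force-coupled HEK293 Trex D2 cells are flagged; cells are dye-loaded with a no-wash calcium kit beforehand.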
# Numbers without * were called inactive; ? = inconclusive; / = no result given.
SMILES,D2 antagonist,D2 PAM-1,D2 PAM-2,D2 ag-1,D2 ag-2
Cc1ccc2ncc3c(-c4ccc(F)cc4)nn(-c4cccc(F)c4)c3c2c1,/,-6,/,/,1
Cc1ccc(N2CC(C(=O)NCc3nnnn3-c3ccc(C)c(C)c3)CC2=O)cc1C (configuration not stated),/,7,/,/,1
CC(NC(=O)c1ccccc1F)c1nnc(SCC(=O)Nc2nccs2)n1C (configuration not stated),-3,41*,-3,4,1
COC(C[C@H](O)C[C@H](O)[C@H](C)OCc1ccccc1)OC,38*,12,-4,-3,-1
COc1ccccc1NC(=O)CSc1nnc(-c2ccco2)n1N,34*,-10,-13,-3,0
O=C(COc1ccc(S(=O)(=O)NC2CCCCC2)cc1Cl)NCC1CCCO1 (configuration not stated),-20,9,-8,-3,-1
O=C(c1cccs1)N(Cc1ccco1)Cc1cc2ccccc2[nH]c1=O,60*,-22,-4,-2,1
Cc1cc(C)nc(SCCCNCc2ccc(Br)cc2)n1,59*,-29,-8,-2,1
CCOc1ccc(N2C(=O)CC(NC3CCCCNC3=O)C2=O)cc1 (configuration not stated),45*,-6,-11,-3,0
CCCCOC(=O)/C(=C/C=C/c1ccccc1)NC(=O)c1ccccc1,11,/,-9,0,0
Cn1cc(CN2CCC(O)CC2)c(-c2ccc(Oc3ccccc3)cc2)n1,10,-14,-12,-7,1
COc1cc(C(C)=O)ccc1OCC(O)CN1CCN(c2cc(C)cc(C)c2)CC1 (configuration not stated),58*,-30,-4,4,1
COc1ccc(CCNC(=O)NC2CCCCC2)cc1,31*,5,1,-1,0
OCCN1CCN(Cc2ccc3ccccc3c2)CC1,-2,-12,-4,-6,0
Fc1ccc(C2Nc3cccc4cccc(c34)N2)cc1,-5,-1,-1,8,1
CC(C)(C)c1ccc(/C=C/C(=O)Nc2ccc(S(N)(=O)=O)cc2)cc1,/,14,/,/,-2
COc1ccc(NC(=O)C2CCCO2)cc1Cl (configuration not stated),31*,-14,-4,-2,0
CCOC(=O)c1ccc(NC(=O)c2nc[nH]c2C(=O)N2CCc3ccccc3C2)cc1,5,-13,-9,-4,1
COc1ccccc1NC(=O)CSc1nc2ccccc2c(=O)n1CCC(=O)NC1CCCCC1,/,-7,/,/,2
Cc1c(N2C(=O)c3ccc(Br)cc3C2=O)c(=O)n(-c2ccccc2)n1C,-6,19,12,2,0
COCc1c(C(=O)N/N=C\c2cccs2)nnn1-c1nonc1N,5,5,-3,-1,1
CC1=C(C(=O)Nc2cccc(F)c2)C2(CCCCCC2)OC1=O,/,-8,/,/,6
CN(C)/C=C1\Oc2ccc3ccccc3c2C1=O,-5,7,-3,2,-3
COc1ccc(CC(=O)Nc2c(C(=O)N3CCN(c4ccccc4F)CC3)oc3ccccc23)cc1OC,/,/,/,/,1
CCOC(=O)N1CCN(C(=O)CNC(=O)c2nn(-c3ccc(OC)c(Cl)c3)c(=O)c3ccccc23)CC1,-7,43*,19,13,-1
SMILES,D2 antagonist,D2 PAM-1,D2 PAM-2,D2 ag-1,D2 ag-2
Fc1ccc(N2CCN(C3CCC(c4ccccc4)CC3)CC2)cc1 (configuration not stated),53*,-18,0,-4,12
O=C(CSc1nc(O)c(Cc2ccccc2)c(=O)[nH]1)Nc1ccccc1,6,16,-16,-1,0
Cc1ccc(C(=O)O/N=C(\N)c2cccnc2)cc1[N+](=O)[O-],-5,-3,66*,7,0
COc1ccc(OCc2cc(C(=O)NC(C)Cc3ccccn3)no2)c(Cl)c1 (configuration not stated),33*,-7,-12,9,-1
O=C(Nc1ccc(F)c(F)c1)c1ccc(-n2cncn2)c([N+](=O)[O-])c1,-27,-7,2,14,0
CCC(CC)c1nnc(NC(=O)CS(=O)(=O)Cc2ccccc2)s1,/,/,9,0,/
CCN(Cc1ccccc1)C(=O)c1cc2c(=O)[nH]c3ccc(C)cc3c2s1,/,4,/,/,0
COc1cc(N)c(Cl)cc1C(=O)OCC(=O)NCc1cccs1,/,/,-5,-1,/
COc1ccc(-c2onc3ccc(Cl)cc23)cc1,5,-3,104*,13,1
COc1ccc(C(=O)Nc2ccccc2N2CCOCC2)cc1[N+](=O)[O-],1,10,-10,-2,2
COc1ccc(NC(=O)c2ccc3c(c2)C(=O)N(CC2CCCO2)C3=O)cc1 (configuration not stated),4,4,-3,5,0
COc1ccc(NC(=O)C(c2ccc(C)cc2)N(C)C(=O)CNC(C)=O)cc1 (configuration not stated),5,-5,-4,1,-1
CCc1ccc(CNC(=O)CCCN2C(=O)c3cccnc3Oc3ccc(Cl)cc32)cc1,/,1,/,/,-2
CN1CCC(N(C)S(=O)(=O)c2ccc(F)cc2F)CC1,33*,-8,-15,-2,2
O=C(O)c1ccc(-n2nnnc2SCc2ccccc2F)cc1,37*,-31,-8,1,1
CC(C)c1ccc(CN(Cc2ccco2)c2cnc(S(C)(=O)=O)nc2C(=O)Nc2ccccc2)cc1,/,-4,/,/,/
C[C@H](NC(=O)c1ccccc1)C(=O)N1CCN(c2ccccc2)CC1,30*,-3,-3,1,0
COc1cc(NC(=O)c2cc(-c3ccco3)on2)cc(OC)c1OC,33*,-19,-16,-2,-2
Cc1oc(-c2cccs2)nc1CN1CCC(c2ccccc2)CC1,83*,-17,-33,-4,1
O=S1(=O)CCC(NC(=S)Nc2ccc3ccccc3c2)C1 (configuration not stated),9,-3,-8,0,-1
CCOC(=O)C1CCCN(S(=O)(=O)c2cc3c4c(c2)CCN4C(=O)CC3)C1 (configuration not stated),-6,16,-2,?,0
O=C(O)c1ccc(NS(=O)(=O)c2cc(C(=O)O)ccc2Br)cc1,1,1,70*,7,0
Cc1ccccc1Cn1cc(CCC(=O)NC(C)c2ccccc2)c2ccccc21 (configuration not stated),/,1,/,/,0
COc1cc(/C=C(\C#N)C(=O)Nc2ccccc2C(=O)O)cc(Cl)c1OC,0,40*,-12,-6,-1
Cn1c(=O)c2c(nc(N/N=C/c3cccs3)n2C)n(C)c1=O,-4,6,3,2,0
SMILES,D2 antagonist,D2 PAM-1,D2 PAM-2,D2 ag-1,D2 ag-2
CCOc1cc2sc(N3CCC(C(=O)Nc4ccc(C(C)C)cc4)CC3)nc2cc1Br,/,10,/,/,0
COc1cccc(OCC(=O)Nc2ccc(OC)c(OC)c2)c1,-13,32*,-1,0,-2
CCN(CC)CCCNC(=O)Cn1c(-c2cccs2)cc2cc(Cl)ccc21,/,-6,/,/,0
O=C(NCc1cccs1)C1CCCN1C(=O)Nc1ccc(Cl)cc1 (configuration not stated),32*,-5,/,/,1
O=[N+]([O-])c1nn(-c2ccc3c(c2)OCCO3)n(O)c1=NC1CCCCC1,7,-3,118*,?,1
Cc1nnc(SCc2cc(=O)oc3cc(O)ccc23)n1Cc1ccccc1,30*,5,-5,0,0
